Experimental findings from PubChem BioAssay AID2708 (National Center for Advancing Translational Sciences (NCATS), 2010) are described below.

Molecules are shown by their SMILES. The list shows a part of the results. Results filed as inconclusive are left out. Calls of active or inactive are those of the source. Calls come from the whole dose curve; as a rule, active = well fitted inhibition curve with a large enough effect; inconclusive = small, poorly fitted or top-dose-only effect; inactive = no such curve, though single readings can be large or run the other way.

The target of the experiment is ATP-dependent DNA helicase Q1 (Homo sapiens) (UniProt P46063). Description: Confirmation qHTS Assay for Inhibitors of RecQ-Like Dna Helicase 1 (RECQ1). Note: nearly all actives have a fitted effect of over 45% in size. As to conditions: RECQ1 helicase DNA unwinding, fluorescence. From the text: Survival of cells and the faithful propagation of the genome depend on elaborate mechanisms of detecting and repairing DNA damage. Treatment of advanced cancer relies on radiation therapy or chemotherapy, which kill cancer cells by causing extensive DNA damage. It is often found, that cancer cells develop resistance to therapy through enhanced activity of DNA repair functions; this has led to an increased interest in developing drugs that interfere with DNA repair, which could sensitize cancer cells to conventional therapy.
Chain of ATP-dependent DNA helicase Q1 (Homo sapiens) (P46063 whole entry, looked up): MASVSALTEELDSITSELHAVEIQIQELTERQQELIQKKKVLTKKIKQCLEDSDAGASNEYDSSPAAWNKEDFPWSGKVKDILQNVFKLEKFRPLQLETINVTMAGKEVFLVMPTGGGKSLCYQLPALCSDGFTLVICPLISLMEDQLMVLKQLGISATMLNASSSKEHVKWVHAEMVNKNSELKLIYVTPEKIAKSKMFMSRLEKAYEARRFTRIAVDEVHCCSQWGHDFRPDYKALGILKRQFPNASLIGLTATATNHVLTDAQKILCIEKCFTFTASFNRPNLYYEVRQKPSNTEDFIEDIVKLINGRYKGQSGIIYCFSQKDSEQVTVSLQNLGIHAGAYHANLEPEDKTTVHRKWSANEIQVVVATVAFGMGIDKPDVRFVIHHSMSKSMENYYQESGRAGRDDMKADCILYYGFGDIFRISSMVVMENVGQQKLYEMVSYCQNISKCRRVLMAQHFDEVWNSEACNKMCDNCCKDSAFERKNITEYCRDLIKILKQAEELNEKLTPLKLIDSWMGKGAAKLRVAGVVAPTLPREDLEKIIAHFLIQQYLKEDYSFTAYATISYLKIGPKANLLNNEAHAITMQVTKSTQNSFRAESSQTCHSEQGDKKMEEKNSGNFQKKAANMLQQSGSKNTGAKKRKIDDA
This validation qHTS assay pertains to human RECQ1, which is important in resolving abnormal DNA structures formed during replication or homologous recombination. Shutting down the expression of RECQ1 leads to chromosomal instability and higher radiation sensitivity in cultured cells.
The validation assay was a fluorescence quenching based kinetic qHTS for RECQ1 Helicase DNA unwinding. The activity was measured as ATP-dependent separation of a 20-bp DNA duplex extended by 30-nt single-stranded tails (forked duplex). The forked DNA substrate was tagged with rhodamine fluorophore (carboxytetramethyl rhodamine, TAMRA) and BHQ-2 (Black Hole Quencher 2) dark quencher. Strand separation results in an increase in the fluorescence of TAMRA (excitation 525 nm, emission 598 nm). […]
Potency is the fitted concentration of half-maximal effect.

Turning to `O=C(O)c1cc[c]([Sb](=[O])([OH])[OH])cc1[N+](=O)[O-]`, the Potency was 913 nM (active).
